Shown are actives, neighbours in structure and some others; about 6.8% of the full set was active somewhere.
PINK1 modulator = PINK1 expression modulation; PINK1 immunofluorescence, high-content cytometry, 24 h; Potency, µM (doses to about 76.6 µM), most hits filed as activators; actives 0.2% (n = 410,000); active means well fitted activation curve with a large enough effect; inconclusive means small, poorly fitted or top-dose-only effect; cell line not stated here; further: nearly all actives have a fitted effect of over 65% in size
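Measures PINK1 amount and localization on or inside mitochondria by immunofluorescence. Stable cells get compounds at 5 concentrations for 24 hours before fixation and staining; CCCP controls included.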
TSG101-PTAP inh = blocks PTAP/TSG101 interaction to inhibit HIV-1 budding | Fluorescence polarization, FITC-PTAP peptide / Tsg101 binding | 340,000 tested, under 10 active | Potency, µM (highest dose often 115 µM), actives largely listed as inhibitors; active means well fitted inhibition curve with a large enough effect in the main read-out, with a control signal flat, not every such curve was filed as active; inconclusive means small, poorly fitted or top-dose-only effect, or effect the other way, or a change in a side signal; inactive means no such curve, though single readings can be large or run the other way
Target sequence (Q99816 whole entry, looked up): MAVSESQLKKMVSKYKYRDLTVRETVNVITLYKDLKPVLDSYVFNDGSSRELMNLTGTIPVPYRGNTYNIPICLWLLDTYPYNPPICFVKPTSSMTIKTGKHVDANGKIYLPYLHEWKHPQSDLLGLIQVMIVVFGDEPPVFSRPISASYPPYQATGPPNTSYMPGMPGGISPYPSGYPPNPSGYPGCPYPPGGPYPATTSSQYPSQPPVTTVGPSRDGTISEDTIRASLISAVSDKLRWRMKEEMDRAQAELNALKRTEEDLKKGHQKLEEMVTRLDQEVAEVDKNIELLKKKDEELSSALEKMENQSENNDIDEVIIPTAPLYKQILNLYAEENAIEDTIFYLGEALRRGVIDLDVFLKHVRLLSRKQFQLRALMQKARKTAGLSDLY
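Fluorescence polarization binding of Tsg101 binding domain (10 uM final) to FITC-labeled PTAP peptide (50 nM final) in HEPES pH 7.5 buffer with NaCl, Tween 20, EDTA, TCEP. Compounds added before peptide; binding 20 min at RT.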
KB-3-1 tox = kills parental KB-3-1 adenocarcinoma cells. Potency, µM (highest dose often 46.1 µM), hits mostly cytotoxic. KB-3-1 viability, CellTiter-Glo ATP luminescence, 72 h. actives 1.4% (n = 400,000); further: nearly all actives have a fitted effect of over 60% in size
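Screening of KB-3-1 cells (DMEM, 10% FBS, phenol-red free) ran from lowest to highest compound concentration; after 72 h at 37 °C viability was read luminescently and curves fitted.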
KB-V1 cytotox = KB-V1 MDR subline cytotoxicity; KB-V1 MDR cells viability, CellTiter-Glo, 72 h; Potency, µM (titrated, usually from 46.1 µM), usual class: cytotoxic; actives 3.4% (n = 400,000); further: nearly all actives have a fitted effect of over 60% in size
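KB-V1 cells (P-gp-expressing MDR subline of KB-3-1) in phenol-red-free DMEM with 10% FBS were exposed to library compounds over a concentration series for 72 h at 37 degrees C. Viability read by CellTiter-Glo luminescence; concentration-effect curves fitted after normalization.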
MCF10A rereplic = inducers of DNA re-replication in MCF 10A breast cells | Potency, µM (top dose mostly 46.1 µM), usual class: activators | MCF 10A DNA re-replication, Hoechst nuclear intensity, 48 h | actives 2.9% (n = 350,000); further: nearly all actives have a fitted effect of over 50% in size
SW480 rereplic = induces DNA re-replication in SW480 colon adenocarcinoma cells | SW480 DNA re-replication, Hoechst DNA content imaging, 48 h | Potency, µM (top dose mostly 46.1 µM), hits mostly activators | actives 1.8% (n = 340,000) | AID 624297; further: nearly all actives have a fitted effect of over 55% in size
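SW480 cells exposed to compounds for 48 hr at 37 C, 5% CO2, then Hoechst-stained 40 min. Nuclear DNA content imaged by fluorescence scanning (405 nm excitation, 500-530 nm emission); re-replication scored as increased high-intensity nuclei.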
A number is an active result; - = inactive; ? = inconclusive; . = no result given; ! = a repeat was not active. Unless noted, the call rests on the fitted dose curve; in most records, active means well fitted curve in the direction sought with a large enough effect; inconclusive means small, poorly fitted or top-dose-only effect, or another doubt; inactive means no such curve, though single readings can be large; an effect the other way counts as inactive or inconclusive.

SMILES	PINK1 modulator	TSG101-PTAP inh	KB-3-1 tox	KB-V1 cytotox	MCF10A rereplic	SW480 rereplic
Cc1ccc(S(=O)(=O)N2CCCCC2c2cccnc2)c(C)c1C (stereo not given)	-	-	?	16µM	-	-
Cc1cc(C)n2nc(SCC(=O)N3CCN(c4ccccc4)CC3)nc2n1	-	-	-	12µM	-	-
CN(C(=O)C(=O)Nc1ccc2nc3n(c(=O)c2c1)CCCCC3)c1cccc(C(F)(F)F)c1	-	.	-	-	.	.
CCc1c(C)nc2ncnn2c1NCCc1ccc(OC)cc1	-	-	5.62µM	?	2.51µM	5.62µM
COc1ccc2c(c1)CCc1c(C(=O)N3CCCCCC3)noc1-2	-	.	-	15µM	?	-
Cc1ccc(-c2nc3ccccc3o2)cc1NC(=S)NC(=O)c1cc2ccccc2o1	-	-	8.2µM	-	-	?
COc1cc(-c2cc(C)c3cccc(OC)c3n2)cc2c1OCCN(C(=O)CCn1nc(C)cc1C)C2	-	.	.	.	.	.
COc1ccccc1CNC(=O)CCC1N=C2c3ccccc3N=C(SCc3ccc(C)cc3C)N2C1=O (stereo not given)	-	.	-	?	.	.
Cc1csc(=O)n1CC(=O)OCC(=O)c1c(N)n(CC(C)C)c(=O)n(C)c1=O	-	-	-	-	?	6.51µM
Cc1cccc(C)c1NC(=O)c1c(O)c2ccccc2[nH]c1=O	-	-	18µM	?	-	-
Cc1cc(C)cc(NC(=O)Cn2c(=O)n(C(C)C)c(=O)c3oc4ccccc4c32)c1	-	.	.	.	.	.
Cn1c(Oc2ccc(F)cc2)nc2c1c(=O)n(Cc1ccccc1Cl)c(=O)n2C	-	.	?	10.3µM	.	.
CS(=O)(=O)c1ccc2nc(NC(=O)C3CC(=O)N(c4ccccc4)C3)sc2c1 (stereo not given)	-	-	-	-	-	-
COc1ccc(-n2ncc3c(N4CCN(c5cccc(C)c5)C(C)C4)ncnc32)cc1 (stereo not given)	-	.	20.6µM	?	.	.
O=S1(=O)N[C@H](Cc2ccccc2)COc2cc(N3CCC[C@@H]3CO)ccc21	-	.	20.6µM	-	.	.
O=C(Nc1ccccc1)C1=C(c2ccccc2)S(=O)(=O)CCS1(=O)=O	-	-	?	-	?	1.3µM
CC(=O)c1cccc(NC(=O)CSc2nnc3ccc(-c4ccc(Br)cc4)nn23)c1	-	.	.	.	.	.
O=C(NCc1ccccn1)C(=O)NCC(c1ccco1)N1CCN(c2ccc(F)cc2)CC1 (stereo not given)	-	-	-	?	-	-
COc1cc(Cl)c(NS(=O)(=O)c2ccc(-c3coc(C)n3)cc2)c(OC)c1	-	.	?	-	.	.
Cc1ccc(C(=O)Nc2nc(-c3ccccn3)cs2)o1	-	-	?	-	-	-
COc1ccc2oc(-c3ccc(C)c(NC(=O)c4ccc5c(c4)OCCO5)c3)nc2c1	-	.	-	-	.	.
CCc1ccc(NC(=O)CSc2nc3ccsc3c(=O)n2C(C)CC)cc1 (stereo not given)	-	.	.	.	.	.
CC1(C)Cc2c(c(-c3ccco3)nc3sc4c(NCCN5CCOCC5)ncnc4c23)CO1	-	-	-	-	?	-
COc1ccccc1NS(=O)(=O)c1ccc(OC)c([N+](=O)[O-])c1	-	-	-	-	-	-
O=c1c2ccccc2[nH]c2ccccc12	-	-	-	-	-	18.4µM
SMILES	PINK1 modulator	TSG101-PTAP inh	KB-3-1 tox	KB-V1 cytotox	MCF10A rereplic	SW480 rereplic
CCc1cccc(NC(=O)C(NS(=O)(=O)c2ccc3nc(C)sc3c2)C(C)C)c1 (stereo not given)	-	.	-	-	.	.
O=C(NC1CCCC1)c1ccc2c(c1)N(Cc1c(F)cccc1Cl)C(=O)c1ccccc1S2	-	.	-	-	.	.
CCOc1ccc2nc3cc(NCc4ccc(OC)cc4)ccc3c(N)c2c1	-	?	?	-	15µM	?
CC(=NNc1ccc2ccccc2n1)c1ccccc1O	-	-	-	4.1µM	?	?
Cc1ccc(S(=O)(=O)Nc2ccc3c(c2)nc(CCN2CCCC2)n3C)cc1	-	-	?	?	?	?
COc1cc2nc(N3CCN(c4cc(C)ccc4C)CC3)nc(N)c2cc1OC	-	-	?	?	6.5µM	?
CN(C)c1ccc(C(CNC(=O)c2ccccc2Cl)N2CCCC2)cc1 (stereo not given)	-	.	-	-	.	.
O=C(CCc1ccccc1)NCC(c1ccco1)N1CCc2ccccc21 (stereo not given)	-	-	3.7µM	7.3µM	4.6µM	18µM
CC(=O)Nc1ccc(C=CC=Cc2cccc([N+](=O)[O-])c2)cc1	-	-	-	21µM	?	?
COC(=O)CN1C(=O)S/C(=C/c2cc(C)n(C)c2C)C1=O	-	-	-	16µM	-	-
CCSc1nnc(-c2ccncc2)o1	-	-	-	-	-	-
CC(C)C[C@@H](NC(=O)[C@H](Cc1ccccc1)NC(=O)c1cnccn1)B(O)O	.	.	.	.	?	0.003µM
CN(C(=O)COc1ccc2c(-c3ccccc3)cc(=O)oc2c1)C1CCS(=O)(=O)C1 (stereo not given)	-	-	-	-	?	13µM
CCN(CC)c1ccc(/C=N/NC(=O)c2cnccn2)cc1	-	-	?	-	2.3µM	?
Cc1c(C(=O)N2CCC(C)CC2)c(S(=O)(=O)N2CCN(c3ccc(Cl)cc3)CC2)c(C)n1C	-	.	.	.	.	.
CC(C)N1C(=O)S/C(=C\c2ccc(-c3ccc(Cl)c(C(=O)O)c3)o2)C1=O	-	-	-	-	?	-
CSc1ccc(/C=N/NC(=O)c2ccccc2Cl)cc1	-	-	?	?	23µM	?
Cc1nnc2c(N3CCN(c4ccc(F)cc4)CC3)nc3ccc(C(=O)c4ccccc4)cc3n12	-	.	-	-	.	.
Cc1cccc[n+]1CC(=O)/C=C1\N(C)c2ccccc2C1(C)C	-	-	4.1µM	-	?	-
COc1ccc(NC(=O)c2cc(C3CC3)nc3c2c(C)nn3-c2ccc(C)cc2)cc1OC	-	.	-	-	.	.
COc1ccc(OC)c(NC(=O)c2cc3cc(C)ccc3n2C)c1	-	.	-	-	.	.
Cc1ccccc1N(CC(=O)NC1CCCC1)C(=O)c1oc(C(C)(C)C)cc1C	.	-	-	16µM	?	?
Oc1nc(Nc2cccc(Cl)c2)sc1/C=C1\C=Nc2ccccc21	-	-	?	?	7.3µM	?
CCOC(=O)C(=O)Nc1nnc2n1CCS2	-	.	.	.	.	.
CCN(c1ccccc1)S(=O)(=O)c1ccc(OC)c(NC(=O)CNC)c1	-	-	?	?	8.2µM	-
Cc1ccc(C(=O)NCc2ccccc2)cc1Br	-	-	-	18.4µM	-	-
